APOBEC3A inh = blocks human APOBEC3A ssDNA deamination. P31941. AID 493011. hit rate 0.41% among 330,000. recombinant A3A, FAM/TAMRA ssDNA deamination fluorescence. inhibition, % at 20 µM;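 active means at least 40% inhibition at 20 µM here, with at most 30% in a related deaminase screen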
A3G deaminase = blocks human APOBEC3G single-stranded DNA deamination; Q9HC16; inhibition, % at 20 µM; hit rate 0.28% among 330,000; recombinant A3G, ssDNA deamination FAM/TAMRA fluorescence;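 active means inhibition of at least 40% at 20 µM, with no more than 30% in the related APOBEC3A deaminase screen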
PHOSPHO1 block = blocks human PHOSPHO1 phosphatase activity. hit rate 1.1% among 290,000. Q8TCT1. inhibition, % at 13.3 µM. AID 1565. recombinant PHOSPHO1, absorbance phosphatase assay; in the data active means inhibition above about 60%
Target sequence (Q8TCT1 whole entry, looked up): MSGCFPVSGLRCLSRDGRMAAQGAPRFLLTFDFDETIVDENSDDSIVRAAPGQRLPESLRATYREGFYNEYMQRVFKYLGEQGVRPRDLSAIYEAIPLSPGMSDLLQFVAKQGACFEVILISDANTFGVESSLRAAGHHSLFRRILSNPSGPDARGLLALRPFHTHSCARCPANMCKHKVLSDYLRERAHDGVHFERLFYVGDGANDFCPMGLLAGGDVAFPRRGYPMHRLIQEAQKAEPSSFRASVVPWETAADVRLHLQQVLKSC
eIF4H FP inh = inhibitors of RNA binding by human eIF4H | hit rate 0.94% among 290,000 | inhibition, % at 35 µM | Q15056 | eIF4H fluorescence polarization binding assay | AID 2012;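 further: calls also rest on retests at 20 µM and on dose response follow-up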
PABP1 MLLE inh = blocks PAM2 peptide binding to the PABP1 MLLE domain. GST-MLLE / FITC-PAM2 fluorescence polarization. inhibition, % at 20 µM. hit rate 0.36% among 360,000. AID 588489; in the data active means inhibition above about 35%, passing the limit was not always enough
PABP FP inh = blocks human PABP binding to poly(A) RNA; hit rate 1% among 290,000; calls only at 35 µM; P11940; fluorescence polarization;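 further: calls also rest on retests at 20 µM and on dose response follow-up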
A number is an active result; – = inactive; ? = inconclusive; · = no result shown; + = active, no number. Sampled rows, rich in hits. Any-hit rate of the full collection: about 2.6%. Unless noted, how the calls were made is not given here.

SMILES | APOBEC3A inh | A3G deaminase | PHOSPHO1 block | eIF4H FP inh | PABP1 MLLE inh | PABP FP inh
Cc1ccc(S(=O)(=O)NC(CC(=O)O)c2ccc(F)cc2)cc1 (stereo unspecified) | – | – | – | – | – | –
COc1ccc(NC(=O)C(=O)NCC(c2ccco2)N2CCc3ccccc3C2)cc1OC (stereo unspecified) | – | – | · | · | – | ·
O=[N+]([O-])c1ccccc1/C=C/C=N/n1c(-c2ccc(Cl)cc2)n[nH]c1=S | – | – | 104 | – | – | –
Cc1cc2c(cc(C(=O)OC(C(=O)NCc3ccco3)C(C)C)n2C)o1 (stereo unspecified) | – | – | 66.0 | – | – | –
Cc1ccccc1COCCN1CCN(S(=O)(=O)c2ccccc2)CCC1=O | – | – | – | – | – | –
CCCS(=O)(=O)c1c(S(=O)(=O)CCC)c2ccc(C(N)=O)cn2c1C(=O)c1ccc(OC)cc1 | – | – | 60.1 | – | – | –
O=C(OCCN1CCN(C2=NS(=O)(=O)c3ccccc32)CC1)c1cccc(Br)c1 | – | – | – | – | – | –
CC(C)(C)CC(=O)Nc1ccc(-c2nnc3n2CCCCC3)cc1 | – | – | – | 78 | – | +
CC(C)C1OC2c3cccc4cccc(c34)C2N1c1ccccc1 (stereo unspecified) | – | – | – | – | 44 | –
Oc1[nH]c2ccc(Br)cc2c1N=NC(=S)N1CCOCC1 | – | – | 92 | – | – | –
Nc1ncnc(N2CCOCC2)n1 | · | · | · | · | – | ·
CCc1nnc(NC(=O)CSc2nnc(COc3ccccc3)n2Cc2ccccc2)s1 | – | – | 60.5 | – | – | –
Cc1ccc(NC(=O)CSc2nc(-c3ccco3)nc3cc(=O)[nH]n23)c(Cl)c1 | – | – | – | 86 | – | +
COc1ccc(C)c2sc(=NC(=O)c3ccc(C(C)=O)cc3)n(C)c12 | – | – | – | 89.5 | – | +
CCOC(=O)c1oc2cc(O)cc(C)c2c1C | · | · | · | · | – | ·
CCn1c(SCC(=O)Nc2c(C)n(C)n(-c3ccccc3)c2=O)nc2c1c(=O)n(C)c(=O)n2C | – | – | 64.2 | – | – | –
COC(=O)CCC(=O)Nc1ccc(S(=O)(=O)Nc2cc(OC)nc(OC)n2)cc1 | – | – | – | – | – | –
Cc1ccc(S(=O)(=O)NCC2CCCO2)cc1 (stereo unspecified) | – | – | – | – | – | –
N/C(=N\OC(=O)CSc1ccccc1)c1ccc([N+](=O)[O-])cc1 | – | – | – | – | 40.9 | –
CCn1c(SCc2nc3cc(OC)c(OC)cc3c(=O)[nH]2)nc2ccccc21 | – | – | 60.0 | – | – | –
COC(=O)/C=C1/S/C(=N/N=C/c2ccco2)NC1=O | – | – | – | – | – | –
Cc1cccc(OCC(=O)N2CCOCC2)c1 | – | – | – | 8.3 | – | +
CSCCC(NC(=O)c1cc(C)oc1C)C(=O)O (stereo unspecified) | – | – | 90 | – | – | –
CCCc1[nH]nc2c1C(c1ccc(OC(=O)N3CCOCC3)cc1)C(C#N)=C(N)O2 (stereo unspecified) | – | – | 63 | – | – | –
CCC1CCC2(CC1)NC(CO)(CO)CO2 (stereo unspecified) | – | – | – | – | – | –
SMILES | APOBEC3A inh | A3G deaminase | PHOSPHO1 block | eIF4H FP inh | PABP1 MLLE inh | PABP FP inh
COc1cc(C(=O)NCCc2c[nH]c3ccccc23)ccc1OCc1c(C)noc1C | – | – | – | + | – | –
COc1ccc(CCNC(=O)c2coc(=O)c(Br)c2)cc1 | – | – | · | – | · | –
CN(C)CC#Cc1cncc(C(=O)NNC(=O)Nc2ccc(Cl)cc2)c1 | – | – | – | – | – | –
CCC(=O)Nc1nnc(SCC(=O)NCC2CCCO2)s1 (stereo unspecified) | – | – | – | – | – | –
CCn1c(Cc2ccccc2)nnc1SCC(=O)Nc1nccs1 | – | – | – | – | – | –
CC(=O)c1cc2c(cc1NC(=O)CN1Cc3ccccc3C1=O)OCO2 | – | – | – | – | – | –
COc1ccc(C(=O)CSc2nnc3ccccn23)cc1OC | – | – | – | – | – | –
O=C(O)c1cccc(-n2cccc2/C=N/O)c1 | – | – | – | 92 | – | +
Cc1c(C(=O)OCC(=O)NCc2ccc3c(c2)OCO3)cccc1[N+](=O)[O-] | – | – | – | – | – | –
Cn1cc(SCC(=O)Nc2ccc3c(c2)OCO3)c2ccccc21 | – | – | 72.3 | – | – | –
CC1=NOC2(C1)N(C)c1ccccc1C2(C)C (stereo unspecified) | – | – | – | – | – | –
CC1CCc2nc(N)c(C#N)c(-c3cccn3C)c2C1 (stereo unspecified) | – | – | – | 97 | – | +
COCc1cc(=O)n2[nH]c(-c3cccs3)cc2n1 | – | – | – | – | – | –
O=C(NCc1ccc(/C=N\NC(=O)C(=O)Nc2ccccc2Br)o1)C(=O)Nc1ccccc1 | – | – | – | – | – | –
CN(C)S(=O)(=O)c1ccc(C(=O)OCC(=O)NCc2ccco2)cc1 | – | – | – | 69.2 | – | ?
CCCCn1c(=NC(=O)c2ccc3c(c2)OCO3)c(C#N)cc2c(=O)n3cccc(C)c3nc21 | – | – | – | 81 | – | +
O=c1[nH]ncn1-c1cccc(C(F)(F)F)c1 | – | – | – | 59 | – | –
Cc1ccc(-c2c(C#N)c(N)nc3c2CCCCC3)o1 | – | – | – | 63 | – | +
Cc1nnc(SCC(=O)NNC(=O)c2ccccc2)n1Cc1ccccc1 | – | – | · | · | – | ·
Cc1cc(OCC(=O)NNC(=O)c2cccs2)ccc1Br | – | – | – | – | – | –
O=C(c1cc(S(=O)(=O)N2CCOCC2)ccc1Cl)N1CCc2ccccc2C1 | – | – | – | – | – | –
O=Cc1c(N2CCN(CCO)CC2)nc2ccccn2c1=O | – | – | – | ? | 47.1 | ?
CCOc1cc(CNS(=O)(=O)c2ccc3c(c2)CC(=O)N3C)cc(OCC)c1OCC | – | – | 65 | – | – | –
c1ccc2nc(N3CCCC3)c(N3CCCC3)nc2c1 | – | – | – | – | – | –
O=C(NC(Cc1ccccc1)C(=O)O)/C(=C\c1ccco1)NC(=O)c1ccccc1 (stereo unspecified) | – | – | – | 90.9 | – | +
SMILES | APOBEC3A inh | A3G deaminase | PHOSPHO1 block | eIF4H FP inh | PABP1 MLLE inh | PABP FP inh
COc1ccc(C(=O)CSc2ncn[nH]2)cc1OC | – | – | 76.6 | – | – | –
Cc1nonc1C(=O)N/N=C/c1ccc([N+](=O)[O-])o1 | – | – | – | 89 | – | +
Cc1cc(=O)cc(C)n1-c1ccc(F)cc1F | – | – | – | – | – | +
CCCc1ccc(-c2cc(C(=O)N/N=C/c3ccc([N+](=O)[O-])o3)c3ccccc3n2)cc1 | – | – | – | – | – | –
Fc1ccc(-n2c(-c3ccc4ccccc4n3)n[nH]c2=S)cc1Cl | – | – | – | – | – | –
O=C(OCc1nc2ccccc2s1)c1ccc(Br)o1 | – | – | – | 7.1 | – | +
O=C(/C=C/c1ccco1)Oc1ccc(C(=S)N2CCOCC2)cc1 | – | – | – | 97.4 | – | +
COn1c2c(c3c4nonc4ccc31)CCCC2 | – | – | – | – | – | +
CCOC(=O)c1[nH]c(CN2CCN(c3ccc(OC)cc3)CC2)c(C(=O)OCC)c1C | – | – | – | – | – | –
Cc1ccc2nc(N3C(=O)C(O)=C(C(=O)c4ccco4)C3c3cccs3)sc2c1 (stereo unspecified) | – | – | 86 | – | – | –
